Screen size: about 2,400 compounds; about 750 (31%) were called active. Some of the results follow. Unmarked numbers belong to inactive results.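 The calls were made as follows: active = median signal gain over dofetilide-blocked control wells reaching their mean plus 3 SD, so readout 1 at least 0; inactive = the rest.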

Voltage-gated inwardly rectifying potassium channel KCNH2 (Homo sapiens), sequence (Q12809 whole entry, looked up): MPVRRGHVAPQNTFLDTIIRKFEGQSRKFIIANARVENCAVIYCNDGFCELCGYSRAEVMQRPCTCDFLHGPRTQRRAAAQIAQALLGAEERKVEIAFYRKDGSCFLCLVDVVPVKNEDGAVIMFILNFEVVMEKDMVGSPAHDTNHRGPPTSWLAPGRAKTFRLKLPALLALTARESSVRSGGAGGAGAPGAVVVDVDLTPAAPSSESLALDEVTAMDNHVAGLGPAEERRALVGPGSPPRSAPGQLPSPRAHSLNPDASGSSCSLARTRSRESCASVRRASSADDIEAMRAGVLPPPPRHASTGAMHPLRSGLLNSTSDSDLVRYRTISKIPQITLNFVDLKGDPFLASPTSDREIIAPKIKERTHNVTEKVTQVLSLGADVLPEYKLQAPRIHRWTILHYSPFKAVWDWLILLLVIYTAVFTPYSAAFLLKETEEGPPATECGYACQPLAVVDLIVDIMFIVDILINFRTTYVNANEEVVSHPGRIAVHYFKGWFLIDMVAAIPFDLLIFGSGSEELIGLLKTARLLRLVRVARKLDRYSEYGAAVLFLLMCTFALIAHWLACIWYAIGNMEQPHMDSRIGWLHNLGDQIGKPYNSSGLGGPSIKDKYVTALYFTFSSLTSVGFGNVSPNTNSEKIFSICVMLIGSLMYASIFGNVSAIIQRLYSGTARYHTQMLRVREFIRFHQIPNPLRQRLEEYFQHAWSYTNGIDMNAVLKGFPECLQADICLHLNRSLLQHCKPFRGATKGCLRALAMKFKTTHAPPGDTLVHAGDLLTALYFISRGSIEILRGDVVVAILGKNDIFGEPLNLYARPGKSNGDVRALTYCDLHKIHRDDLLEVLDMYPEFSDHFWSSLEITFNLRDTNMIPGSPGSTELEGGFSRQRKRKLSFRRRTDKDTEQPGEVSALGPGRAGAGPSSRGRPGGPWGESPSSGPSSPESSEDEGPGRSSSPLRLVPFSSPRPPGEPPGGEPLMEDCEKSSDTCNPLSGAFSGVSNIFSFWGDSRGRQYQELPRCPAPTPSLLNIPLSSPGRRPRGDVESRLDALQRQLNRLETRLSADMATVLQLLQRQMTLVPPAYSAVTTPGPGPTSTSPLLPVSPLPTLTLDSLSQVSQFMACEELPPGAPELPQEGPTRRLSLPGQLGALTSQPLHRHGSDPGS

This experiment addresses Voltage-gated inwardly rectifying potassium channel KCNH2 (Homo sapiens) (UniProt Q12809). The experiment can be described thus: modulators restoring hERG flux under dofetilide – cell-based, thallium flux, duplicate retest, dofetilide IC70, confirmation (AID 1835). Conditions: hERG cell line, FluxOR thallium flux, dofetilide-blocked; at 10 µM; stronger effect = higher value.
For `CCOc1ccc(CC(C(N)=O)C(N)=O)cc1`, the activity increase over dofetilide control, less the hit threshold was -12%. The value for `Cc1[nH]c(=S)sc1Cc1ccc(Cl)c(Cl)c1` was -12%; that for `COc1ccc2c(c1)O[C@@H](c1cccc(C(F)(F)F)c1)[C@H](OC(=O)NCCc1ccc(OC)c(OC)c1)C2=O` was 3% (active).

As to `COc1cccc(-n2nc(C(=O)O)c3ccccc3c2=O)c1`, the activity increase over dofetilide control, less the hit threshold is 11% (active). `CNC(=O)NC(=O)C(C)N1CCN(C/C=C/c2ccccc2)CC1` (configuration not stated): the activity increase over dofetilide control, less the hit threshold was -16%. The value for `COC(=O)c1c(NC(=O)C2CC=CCC2C(=O)O)sc(C)c1C` (configuration not stated) was -13%; that for `COc1ccc(OCC(=O)NNC(=O)C(=O)Nc2cc(OC)ccc2OC)cc1` was 8% (active). In the case of `Cc1cc(OCc2ccc(C(=O)Nc3ccc(C(=O)O)cc3)o2)ccc1Cl`, the activity increase over dofetilide control, less the hit threshold is -22%. The value for `CCC[C@H]1COCCS(=O)(=O)N1Cc1ccc(Br)cc1` was -4%; that for `CCCOc1ccc(C(=O)NNC(=S)NC(=O)c2ccco2)cc1` was -41%; that for `Cc1ccc2oc3c(c(=O)c2c1)C(c1cccs1)N(CCCN(C)C)C3=O` (configuration not stated) was 11% (active). The value for `O=S(=O)(Nc1nc(-c2sccc2Cl)cs1)c1cc(Cl)ccc1Cl` was 73% (active); that for `CCOC(=O)C1CCCN(C(=O)CN2C(=O)c3ccccc3C2=O)C1` (configuration not stated) was -20%. As for `N#Cc1c(N)c(C(=O)c2ccccc2)n2ccccc12`, the activity increase over dofetilide control, less the hit threshold is -2%. The value for `Cc1nnc(NC(=O)CN2CCN(Cc3ccc(F)cc3Cl)CC2)s1` was -17%.

As to `Cc1cc(=O)oc2c3c(cc(OCC(=O)N[C@@H](Cc4ccccc4)C(=O)O)c12)OC(C)(C)CC3`, the activity increase over dofetilide control, less the hit threshold was -3%. Regarding `Cc1cc(C(=O)Nc2cccc3ccccc23)c(C)o1`, the activity increase over dofetilide control, less the hit threshold was -12%.

In the case of `CC1(C)CC2(CCO1)C(Nc1ccccc1)=NC(=S)N2CC(N)=O` (configuration not stated), the activity increase over dofetilide control, less the hit threshold was -15%.

As to `Clc1cccc(OCCCN2CCCC2)c1Cl`, the activity increase over dofetilide control, less the hit threshold was 2% (active).

For `O=C(NNc1c(F)c(F)cc(F)c1F)c1cc2ccccc2oc1=O`, the activity increase over dofetilide control, less the hit threshold is -20%. Consider `Cc1cccc(N2C(=O)C(O)=C(C(=O)c3cccs3)C2c2cccc(Oc3ccccc3)c2)n1` (configuration not stated), for which the activity increase over dofetilide control, less the hit threshold was -12%. Take `C=C(C)CNC(=S)Nc1nc2c(cc1C(=O)OCC)CCCC2`: the activity increase over dofetilide control, less the hit threshold was -4%.

As to `COCCCn1c(=S)[nH]c2sc3c(c2c1=O)CCCC3`, the activity increase over dofetilide control, less the hit threshold is 29% (active). On to `S=C(Nc1ccccc1)Nc1nc2ccccc2n1CCOc1ccccc1`, for which the activity increase over dofetilide control, less the hit threshold is -9%. The value for `Cc1ccc2c(c1)c1nnc(SCC(=O)Nc3ccc(N(C)C)cc3)nc1n2CC(=O)O` was -9%; that for `CCc1ccc(C(C)NC(=O)C2CCCC2)cc1` (configuration not stated) was 1% (active); that for `Cc1ccc(C)c(N2CCN(S(=O)(=O)c3ccc(-c4ccc(=O)[nH]n4)o3)CC2)c1` was -11%.

For `COc1ccc(-n2c(SCc3ccccn3)nc3c(c2=O)SCC3)cc1OC`, the activity increase over dofetilide control, less the hit threshold is 3% (active). `Cn1ccnc1C(O)c1cccc(OCc2ccccc2)c1` (configuration not stated): the activity increase over dofetilide control, less the hit threshold was -10%.

`Cc1ccc(/C=N/Nc2ccc(C(=O)O)cc2)o1`: the activity increase over dofetilide control, less the hit threshold was 1% (active). As for `COc1ccccc1NC(=O)C(=O)NNC(=O)c1ccco1`, the activity increase over dofetilide control, less the hit threshold is 35% (active).

For the compound `Cc1ccc2nc(-c3ccncc3)cc(C(=O)Nc3ccc4c(c3)OCCO4)c2c1`, the activity increase over dofetilide control, less the hit threshold is -15%.

For `COc1ccc(NC(=O)C(=O)NNC(=O)COc2ccc(OC)cc2)cc1`, the activity increase over dofetilide control, less the hit threshold was -12%.

Consider `Cc1cc(NC(=O)CSc2nc(C3CC3)nc3sc(C)c(C)c23)no1`, for which the activity increase over dofetilide control, less the hit threshold is 26% (active). The value for `CCOc1ccc2[nH]cc(S(=O)(=O)c3ccc(F)cc3)c(=O)c2c1` was -19%.

Turning to `Cc1c(-c2ccccc2)sc2nc[nH]c(=S)c12`, the activity increase over dofetilide control, less the hit threshold was 52% (active). The value for `CC(=O)Nc1ccc(S(=O)(=O)N2CCC(NC(=O)c3ccccc3)CC2)cc1` was -17%; that for `Cc1cccc(N=Cc2cc(Br)cc(Cl)c2O)c1` was 5% (active). In the case of `CC(C)(C)OC(=O)C(Cl)(C(=O)OC(C)(C)C)c1ccc2nnnn2n1`, the activity increase over dofetilide control, less the hit threshold was -27%. The value for `CC(C)Oc1cccc(C(=O)N2CCCC2)c1` was -4%; that for `Cc1cc(C)c(-c2cc(NC(=O)COC(=O)c3ccc(NC(=O)CC#N)cc3)n(-c3ccccc3)n2)cc1C` was -15%; that for `CCOCCCNC(=O)C(NC(=O)Cc1cccs1)c1ccc(C)cc1` (configuration not stated) was -21%.

In the case of `COc1ccccc1CC(=O)Nc1ccc(OC)c(OC)c1`, the activity increase over dofetilide control, less the hit threshold is -8%.

For the compound `c1ccc(-c2ccc(-c3ccncn3)cc2)cc1`, the activity increase over dofetilide control, less the hit threshold was -14%. The value for `CCOc1cc(NC(=S)N2CCC(C(N)=O)CC2)c(C(=O)OC)cc1OCC` was -4%; that for `CC(OC(=O)c1cc2c(s1)CCCCC2)C(=O)NC(N)=O` (configuration not stated) was -5%. For the compound `O=C(CCC(=O)N1CCN(S(=O)(=O)c2ccccc2)CC1)c1cccs1`, the activity increase over dofetilide control, less the hit threshold is -14%. As for `Cc1snnc1C(=O)NC(=S)Nc1ccccc1`, the activity increase over dofetilide control, less the hit threshold is 30% (active).

As for `C/C(=N\NC(=O)COc1ccc(C)cc1C(C)C)c1ccc(-n2ccnc2)cc1`, the activity increase over dofetilide control, less the hit threshold is 6% (active). The value for `COC(=O)Oc1ccc(/C=C/C(=O)OC(C)C)cc1OC(=O)OC` was 2% (active); that for `O=C(O)C1CCN1C1CCCCC1` (configuration not stated) was -16%. The value for `CCN(CC(=O)NCc1ccc(Cl)cc1)C(=O)CCOc1ccc(C)cc1` was -14%. For `Cc1ccc(Cn2c(=S)[nH]c3ccccc3c2=O)cc1`, the activity increase over dofetilide control, less the hit threshold was 3% (active). The value for `Oc1ccc(Br)cc1-c1n[nH]c(=S)n1Cc1ccccc1` was -17%; that for `CC(C)C(=O)Nc1ccc(NC(=O)CCc2ccccc2)cn1` was -14%.

Turning to `CC(=O)NCCc1nc2cc(NC(=O)c3ccc(Cl)cc3)ccc2n1C`, the activity increase over dofetilide control, less the hit threshold was -9%.

For the compound `Cc1ccc(CNC(=O)C2=CCN(S(=O)(=O)c3ccc(C)cc3)CC2)cc1`, the activity increase over dofetilide control, less the hit threshold was -24%. The value for `O=C(NC(=S)N1CCCc2ccccc21)c1ccc(Br)cc1` was 32% (active).

As for `CCCn1c(=S)[nH]c2sc3c(c2c1=O)CCCC3`, the activity increase over dofetilide control, less the hit threshold was 76% (active). The value for `Cc1oc2ccc(OCc3ccc(Cl)cc3)cc2c1C(=O)O` was -7%; that for `Cc1cc(=S)nc(-c2ccccn2)[nH]1` was -7%. The value for `COc1cc(/C=C2/C(=O)NN(c3ccc(Cl)c(Cl)c3)C2=O)cc([N+](=O)[O-])c1O` was -1%.

For the compound `CCc1ccc2[nH]c(O)c(N=Nc3nc(-c4ccccc4)cs3)c2c1`, the activity increase over dofetilide control, less the hit threshold is -8%. The value for `O=C(Nc1ccc(Cl)cc1Cl)c1n[nH]c(Cn2cncn2)n1` was -1%; that for `O=C(Nc1ccc2[nH]c(=S)sc2c1)Nc1ccccc1F` was -16%; that for `CCN(CC)CCOC(=O)C(c1ccccc1)c1ccccc1` was -6%. `COc1ccc(/C=C2/S/C(=N/N=C3\CC4CCC3(C)C4(C)C)NC2=O)cc1` (configuration not stated): the activity increase over dofetilide control, less the hit threshold was 20% (active).

For the origin of these results see PubChem BioAssay AID1835 (Johns Hopkins Ion Channel Center, 2009).
